The list is not random: actives were taken first. Their share in the collection is about 2.1%.
D2 antag – antagonizes the human D2 dopamine receptor | HEK293 TREx D2 cells, calcium flux, dopamine EC80 | hit rate 2% among 340,000 | inhibition, % at 10 µM; in the data active = inhibition above about 30%; inactive = below that, where a call was filed; also: 0% is about no effect
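Calcium flux kinetic readout in an inducible HEK293 TREx D2 line plated overnight at 30 C. After 180 s compound exposure, an EC80 dopamine challenge follows with another 180 s kinetic read to detect antagonism.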
D2 ag-1 – agonists of human D2 dopamine receptor (beta-arrestin) | P14416 | DiscoveRx PathHunter D2 beta-arrestin, luminescence, 90 min; 100% = 57 uM dopamine signal | activation, % (test concentration not listed) | hit rate 0.084% among 360,000 | AID 624465; in the data active = activation above about 40%; inconclusive = between about 15% and that limit
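DiscoveRx PathHunter D2 beta-arrestin cells (2,100/well) attached overnight, then compound-stimulated 90 min at 37 C in HBSS/10 mM HEPES/0.1% Tween-20 buffer; beta-galactosidase complementation read by luminescence after 1 h at ambient temperature. Dopamine 57 uM final (EC100) as control.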
D2 PAM-1 – positive allosteric modulators of human D2 dopamine receptor. P14416. DiscoveRx D2 beta-arrestin cells, luminescence, 90 min; 100% = 57 uM dopamine signal. potentiation, % (concentration not given with the values). hit rate 0.23% among 360,000. AID 624464; in the data active = potentiation above about 50%; inconclusive = mostly about 30% to 49%
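PathHunter beta-arrestin assay in DiscoveRx D2 cells. Compounds were added with an EC20 of dopamine (50 nM final) for 90 min at 37 deg C. Luminescence was read 1 h after detection reagent, with 57 uM dopamine as the EC100 control.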
D2 PAM-2 – positively modulates the human D2 dopamine receptor allosterically | HEK293 T-REx D2, calcium flux, EC20 dopamine potentiation | potentiation, % at 10 µM | hit rate 0.34% among 340,000 | AID 485347;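 active = potentiation over 3 SD above the plate norm, cut at about 30% in these data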; also: 0% is about no effect
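Tetracycline-induced Hek293 Trex D2 cells, force-coupled to calcium, loaded with no-wash calcium dye. Compound added with 180 s kinetic read for agonism, then EC20 dopamine and a further 180 s read for potentiation.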
LDHA inh – inhibitors of human lactate dehydrogenase A. P00338. purified LDHA, NADH/diaphorase-resazurin fluorescence; active compounds read low. AID 1347041. hit rate 0.15% among 480,000. activity change, % (values are at about 110 or 230 µM); in the data active = activity change below about -30%; inconclusive = mostly about -25% to -30%;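 also: plate controls were DMSO wells for no effect and wells without enzyme for full effect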
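Remaining NADH was detected by diaphorase (0.133 mg/mL) converting 37 µM resazurin to fluorescent resorufin, read at 0 and 20 minutes. The preceding 5-minute room-temperature reaction used 2 nM LDHA, 0.2 mM sodium pyruvate and 0.06 mM NADH at pH 7.4.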
D2 ag-2 – agonists of human D2 dopamine receptor; P14416; activation, % at 2 µM; HEK293 T-REx D2 cells, calcium flux agonist mode; hit rate 0.53% among 340,000; AID 485358;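 active = activation over 3 SD above normal in the single-dose calcium agonist read, cut at about 30% in these data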; also: 0% is about no effect
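Tetracycline-induced HEK293 Trex cells with D2 receptor force-coupled to calcium signaling, plated overnight at 30 C and loaded with no-wash calcium dye. Calcium flux read kinetically for 180 s after compound addition; responses flag agonists.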
D3 ag – activates human D3 dopamine receptor beta-arrestin recruitment; AID 720506; DiscoveRx D3 beta-arrestin cells, luminescence, 90 min; Potency, µM (doses to about 76.9 µM), for the others: at the highest dose activation, most hits filed as activators; shares compounds with D2 ag-2; hit rate 4% among 2,300;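 also: potency is read from the fitted curve at half-maximal effect; 100% = dopamine control response; nearly all actives have a fitted effect of over 70% in size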
Target sequence (P35462 whole entry, looked up): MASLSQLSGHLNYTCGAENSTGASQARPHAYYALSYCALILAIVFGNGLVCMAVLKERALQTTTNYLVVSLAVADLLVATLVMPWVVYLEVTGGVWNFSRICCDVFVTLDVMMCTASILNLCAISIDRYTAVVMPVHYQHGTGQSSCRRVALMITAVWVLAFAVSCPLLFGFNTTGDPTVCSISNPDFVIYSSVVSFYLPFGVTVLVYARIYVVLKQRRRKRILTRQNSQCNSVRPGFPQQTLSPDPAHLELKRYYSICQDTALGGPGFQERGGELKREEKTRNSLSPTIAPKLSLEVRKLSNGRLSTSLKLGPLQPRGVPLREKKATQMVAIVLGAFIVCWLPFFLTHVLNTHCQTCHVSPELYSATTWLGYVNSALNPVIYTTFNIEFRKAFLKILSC
D2 ag-3 – D2 receptor agonism, beta-arrestin counterscreen. shares compounds with D2 ag-2. DiscoveRx PathHunter D2 beta-arrestin, luminescence, 90 min; response scale: percent relative to full dopamine signal. Potency, µM (doses to about 76.9 µM), without a hit: top-dose activation, most hits filed as activators. hit rate 5.9% among 2,300. AID 720507; also: potency is read from the fitted curve at half-maximal effect; % of control where 0% means no effect; nearly all actives have a fitted effect of over 70% in size
* marks the source's active call; other numbers are inactive results; ? = inconclusive; · = no result given. Unless noted, calls follow the shape of the dose curve; as a rule, active = well fitted activation curve with a large enough effect; inconclusive = small, poorly fitted or top-dose-only effect; inactive = flat fitted curve, though single readings scatter.

SMILES	D2 antag	D2 ag-1	D2 PAM-1	D2 PAM-2	LDHA inh	D2 ag-2	D3 ag	D2 ag-3
Cc1ccc2nc(-c3ccc(C)s3)cc(C(=O)NCc3ccco3)c2c1	·	·	·	·	-7	·	·	·
O=C(CSC1=NS(=O)(=O)c2ccccc2N1)NCCc1ccccc1	11	2	-7	1	-9	28	6%	0%
Cc1cc(NC(=O)CSCC(=O)Nc2cc(C(F)(F)F)ccc2N2CCOCC2)no1	-19	3	-4	7	-9	0	-6%	-2%
Cc1ccc(-c2cnc(CCC(=O)N3CCN(CC(=O)Nc4cccc(F)c4)CC3)o2)cc1	·	·	·	·	-19	·	·	·
Oc1ccc(Cl)cc1C=NCc1ccc(C(F)(F)F)cc1	·	·	·	·	-1	·	·	·
O=C(Cc1cccc(NC(=O)C2CCN(C(=O)C3CC3)CC2)c1)Nc1cccc(C(=O)N2CCCC2)c1	2	2	10	4	-4	1	-4%	-5%
CN(Cc1ccccc1)C(=O)c1ccc(NC(=O)Cc2cccc(NC(=O)C3CCCN(C(=O)C4CCC4)C3)c2)cc1 (stereo not drawn)	-4	-3	-14	8	-18	1	-3%	6%
CC(NS(=O)(=O)c1ccc(Cl)s1)c1cc2ccccc2o1 (stereo not drawn)	·	·	·	·	5	·	·	·
CCN(c1ccc(F)cc1)S(=O)(=O)c1cccc2nsnc12	-17	-1	-2	-12	-4	0	·	·
CC1CCN(c2ccc(C(=O)NCc3ccco3)cc2[N+](=O)[O-])CC1	6	-1	-14	2	0	0	-10%	-11%
CC(Nc1n[nH]c(=O)[nH]c1=O)C(=O)N/N=C/c1ccccc1 (stereo not drawn)	7	-5	-7	9	-15	0	-2%	-4%
COc1cc([C@H]2[C@@H]3CCCC[C@]3(O)CCN2CC(=O)Nc2ccc(C)cc2C)ccc1O	-4	0	2	-5	1	29	8%	-3%
Cc1cc(C(C)(C)C)c(O)c(C)c1CC1=NCCN1	64*	9	-17	-30	-3	72*	3%	14%
Cc1ccc(C(=O)NCCc2ccc(S(N)(=O)=O)cc2)cc1[N+](=O)[O-]	17	-5	-1	-22	-2	29	-19%	-5%
CCC(C)(C)C1CCc2c(sc(NC(=O)C3CC4CCC3C4)c2C#N)C1 (stereo not drawn)	·	·	·	·	-4	·	·	·
N#CCN(C(=O)COC(=O)CCCNC(=O)c1ccc(Cl)cc1)c1ccccc1	-11	0	-10	2	-1	0	-3%	2%
Cn1nnnc1NCc1ccc(-c2cccc(Cl)c2)o1	·	·	·	·	7	·	·	·
CC(CCc1ccco1)NC(=O)c1ccc(Cl)c(S(C)(=O)=O)c1 (stereo not drawn)	·	·	·	·	-2	·	·	·
CC(c1ccco1)N(C(=O)c1ccccc1F)c1ccccn1 (stereo not drawn)	-1	1	-1	1	-6	0	·	·
Cc1cc(=O)oc2cc(OC(C)C(=O)Nc3nccs3)ccc12 (stereo not drawn)	·	-3	-1	·	-4	·	-3%	-5%
O=C1CC(=C2c3ccccc3-c3ccccc32)C(=O)N1CCCCN1CCN(c2ccccc2)CC1	44*	13	-13	-16	0	73*	8%	23%
COC(=O)CC1=C(C(=O)OC)C(c2ccc(OC)cc2)C(C#N)=C(N)O1 (stereo not drawn)	·	·	·	·	9	·	·	·
COC(=O)[C@@H](CC(C)C)NS(=O)(=O)N(Cc1ccccc1)[C@@H](CC(C)C)C(=O)OC	2	-3	-4	-3	2	-1	-15%	-3%
CCC(C)NCc1ccccc1 (stereo not drawn)	·	·	·	·	-1	·	·	·
CCC(=O)Nc1cccc(NC(=O)c2ccccc2Cl)c1	0	-2	-4	·	-7	0	·	·
SMILES	D2 antag	D2 ag-1	D2 PAM-1	D2 PAM-2	LDHA inh	D2 ag-2	D3 ag	D2 ag-3
COCC(C)n1c(C)cc(C(=O)COC(=O)CCc2nc3ccccc3c(=O)[nH]2)c1C (stereo not drawn)	3	0	-4	-5	-2	0	·	·
N#Cc1c(SCCN2CCCC2)nc(N2CCCC2)c2c1CCCC2	·	·	·	·	7	·	·	·
COc1ccc(CN2CCN(c3ncccn3)CC2)c(C)c1C	93*	47*	5	-29	-18	88*	?	2.2µM*
Cc1cc(OCC(O)CN2CCN(c3ccccn3)CC2)cc(C)c1Cl (stereo not drawn)	43*	?	5	-17	-3	46*	6.3µM*	?
O=C(N1CCN(c2ccccc2)CC1)C12CC3CC(CC(C3)C1)C2	72*	7	-2	-30	2	80*	22%	21%
COc1ccc(C(=O)Nc2cccc3ncccc23)cc1	·	·	·	·	-21	·	·	·
O=C(NCCS(=O)(=O)N1CCN(c2ccccc2)CC1)C1CC(=O)N(c2ccccc2)C1 (stereo not drawn)	-2	0	-3	13	-10	0	-5%	-1%
CC(C)c1ccc(S(=O)(=O)c2cn(Cc3ccc(F)cc3)c3cc4c(cc3c2=O)OCO4)cc1	-1	·	·	8	·	1	·	·
O=C(COC(=O)c1ccc(CNS(=O)(=O)c2ccc(F)c(Cl)c2)cc1)NCC1CCCCC1	18	1	-8	-23	-7	69*	0%	-1%
COc1ccccc1Oc1ccc(S(=O)(=O)N2CCOCC2)cc1S(=O)(=O)N1CCOCC1	1	-4	-4	-14	-4	44*	1%	-1%
O=C(Nc1cccc(-c2nc3ccccc3o2)c1)c1ccc2c(c1)OCO2	·	·	·	·	-2	·	·	·
Fc1ccc(NC(=S)N2CCCC(c3ccccc3)=N2)cc1	-2	-4	5	3	1	26	-6%	22%
CN1CCN(C(c2ccccc2)c2ccccc2)CC1	16	-4	-36	-23	-4	1	·	·
COc1ccc(C(=O)C(CCCCC(CN(C)C)C(=O)c2ccc(OC)cc2)CN(C)C)cc1 (stereo not drawn)	·	-1	-35	·	1	·	·	·
O=C(c1ccco1)N1CCN(Cc2nc(-c3cccs3)no2)CC1	-3	8	15	-11	-8	4	6%	13%
OC(CN1CCN(c2ccccc2F)CC1)c1ccc(F)cc1 (stereo not drawn)	1	9	-9	10	-2	0	·	·
O=C(CSc1nc(=O)n(Cc2cccnc2)c2c1CCC2)N1CCCC1	·	·	·	·	1	·	·	·
Cc1[nH]c2ccc(C(=O)NCCCN3CCCC3)cc2c1C	-7	-1	-15	0	0	1	·	·
O=C(Cc1cccc(C(F)(F)F)c1)NC1CCN(Cc2ccccc2)CC1	·	·	·	·	-4	·	·	·
